Results reported in PubChem BioAssay AID463173 (ICCB-Longwood Screening Facility, Harvard Medical School, 2010).
Screen size: about 52,000 compounds; about 1,700 (3.3%) were called active. Only a selection was taken, and actives are over-represented in it overall. Unmarked numbers belong to inactive results. No stated cut-off is given here; in the data, active means survival mostly below about 52% (no sharp cut-off); inactive means mostly above about 56%.

tested on: Wild type; assay: growth inhibition of S. aureus wild type versus tarO mutant, primary screen, teichoic acid synthesis inhibitors, RN4220, OD600 (AID 463173); settings: S. aureus RN4220 wild type/DeltatarO growth, OD600, 18 h, active compounds read low, screened at 18.75 µg/mL (by protocol)

SMILES	survival
CCOC(=O)c1ccccc1NC(=O)CSc1nc2cn(CC)nc2c(=O)n1Cc1ccc(Cl)cc1	67%
COc1cccc(Cn2c(CNC(=O)C(C)C)nc3cccnc32)c1	80%
CC(C)c1ccc(-c2nnn(CC(N)=O)n2)cc1	115%
COc1ccc(/C=C/C(=O)Nc2ccc3nc4c(c(Nc5ccccc5OC)c3c2)CCCC4)cc1	93%
Cc1ccc(C(=O)/C=C/c2cn(CC(O)CN3CCc4ccccc43)c3ccccc23)cc1 (configuration not stated)	76%
Cc1cc(C)cc(NC(=O)CN2C(=O)c3ccccc3Sc3ccc(C(=O)N4CCOCC4)cc32)c1	69%
Cc1cn2c(=O)cc(COc3ccc(NC(=O)c4cccc(F)c4)cc3)nc2s1	122%
Cc1ccc(C)c(OCc2nc3ccccc3n2C)c1	85%
CCCC(=O)Nc1nnc(SCc2cc(=O)c3cc(C)ccc3[nH]2)s1	70%
CCN(CC)S(=O)(=O)c1ccc(C(=O)N2CC(=O)Nc3ccc(F)cc3C2c2ccccc2)cc1 (configuration not stated)	81%
Cc1ccc(N2CC(NC(=O)CCc3ccccc3)CC2=O)cc1 (configuration not stated)	-3% (active)
CCOc1ccccc1NC(c1nnc(-c2ccccc2)o1)c1ccc(F)cc1Cl (configuration not stated)	2% (active)
O=C(NC1CCCCC1)c1cc2c(Cl)nc3ccccc3c2s1	77%
CC1(C)Cc2ccccc2-c2nnc(-c3ccccc3)n21	95%
CC(C)Cn1c(=O)c2sccc2n2c(CCCC(=O)NCC(C)c3ccccc3)nnc12 (configuration not stated)	96%
Cc1noc(-c2ccc(-c3noc(-c4ccc(F)cc4)n3)cc2)n1	64%
Cn1nnc2c(N3CCN(c4ccc(F)cc4)CC3)ncnc21	80%
O=C(Nc1ccccc1C(=O)OCc1cc(=O)n2c3c(sc2n1)CCCC3)c1ccc(Cl)cc1	-3% (active)
Cc1noc(-c2ccc(-c3noc(-c4ccccc4)n3)cc2)n1	-6% (active)
Cc1nn(C)c2c1c(-c1ccccc1)cc(=O)n2CC(=O)NC(C)C	70%
CC(=O)Nc1ccc(S(=O)(=O)N2CCC(C)CC2)cc1	112%
COc1ccc(C(=O)Nc2nc3c(s2)CCc2cc(OC)ccc2-3)cc1	41%
CC1(CCC(=O)O)NNC(=S)NN1	101%

SMILES	survival
CN(C(=O)CSc1cn(CC(=O)N2CCCC2)c2ccccc12)c1ccccc1	83%
CCN(C(=O)c1sc2nc3n(c(=O)c2c1C)CCCCC3)c1ccc(OC)cc1	83%
CCOC(=O)c1ccccc1Nc1cc(C)nc2nc(-c3ccco3)nn12	133%
COc1ccccc1Nc1ncnc2c1nc1n2CCCCC1	133%
CCCCOc1ccc(S(=O)(=O)N2CCN(c3ccccc3OCC)CC2)cc1	112%
CC1(C)CC(=O)c2cc(-c3nc(-c4ccc(Cl)cc4)cs3)c(=O)n(-c3ccc(Cl)cc3)c2C1	67%
CCOc1ccc(C2=C(C(=O)CC)Sc3nncn3N2C(=O)CC)cc1	-1% (active)
Cc1ccc2nc(N3CCN(c4ccccc4)CC3)c3nnnn3c2c1	78%
CCOCN(C(=O)Cn1c(CC(C)C)nc2ccccc21)c1c(C)cccc1CC	5% (active)
CCOc1ccc(N(CC(=O)Nc2ccccc2)S(C)(=O)=O)cc1	110%
O=C(Nc1ccc(F)cc1)c1oc2ccccc2c1NC(=O)C1CCCCC1	14%
Cc1nc(S(=O)(=O)N2CCN(c3ccccc3F)CC2)cn1C	121%
CCCCn1c(C2CC(=O)N(c3ccc(OCC)cc3)C2)nc2ccccc21 (configuration not stated)	84%
COc1ccc2c(c1)c1c(c(=O)n(-c3cccc(C)c3)c(=O)n1CC(=O)NCCC1=CCCCC1)n2C	74%
COC(=O)c1ccc(Nc2nc(-c3ccccc3Cl)nc3ccccc23)cc1	36%
CC(C)(C)c1ccc(C(=O)NC2CCNCC2)cc1	108%
CCc1ccccc1NC(=O)Cn1nc(C(F)(F)F)c2c1CCCC2	84%
CCCc1cc(=O)oc2cc(C)c3c(-c4cccc(OC)c4)coc3c12	74%
COc1ccc2c(c1)c(CC(=O)Nc1ccc(C(C)=O)cc1)c(C)n2C(=O)c1ccc(Cl)cc1	71%
CC(C)(C)c1ccc(C(=O)NC2(C(F)(F)F)NC(=O)N(CCc3ccccc3)C2=O)cc1 (configuration not stated)	43%
COc1cc(Cl)c(C)cc1NC(c1ccccc1)c1nnc(-c2ccccc2Cl)o1 (configuration not stated)	75%
CC(C)c1nnc(NC(=O)c2nc(SCc3ccc(F)cc3)ncc2Cl)s1	58%
CCOc1ccc(CNC(=O)C2CCN(Cc3cc4ccccc4n3Cc3ccccc3C)CC2)cc1	60%

SMILES	survival
CCC(C(=O)OC(C)C)n1cnc2sc3c(c2c1=O)CCC(C)C3 (configuration not stated)	71%
Cc1ccc(OCCCCn2c(-c3ccc(Cl)cc3)nc3ccccc3c2=O)cc1	67%
O=C(NCc1ccccc1)c1ccc2c(c1)nc1n2CCOC1	82%
CC(C)c1ccc(Nc2c(-c3ccco3)nc3ccccn23)cc1	33%
CC1CCCCN1c1c(S(=O)(=O)c2ccc(Cl)cc2)cnc2ccccc12 (configuration not stated)	3% (active)
Cc1ccccc1OCC(=O)N1CCC(c2nc3ccccc3s2)CC1	65%
COc1ccccc1CNC(=O)CCC(=O)N1CC2CCCN2c2ccccc21 (configuration not stated)	80%
Cc1nc2c(C(=O)NCCc3ccccc3)c[nH]n2c(=O)c1Cc1ccc(F)cc1Cl	-15% (active)
Cc1cccc(-c2nc(CCNC(=O)c3ccc(Br)o3)cs2)c1	69%
Cc1cn2c(=O)cc(COC(=O)COc3ccc(C)c(C)c3)nc2s1	63%
COc1ccc(-c2onc(C)c2C)cc1S(=O)(=O)N1CCc2ccccc21	1% (active)
CCOC(=O)c1ccc(NC(=O)CCn2ccc(C)n2)cc1	110%
CN(C)c1ccc(CNC(=O)c2cc3cc(S(=O)(=O)N4CCCCC4)ccc3n2C)cc1	0% (active)
Cc1nn(-c2ccc(F)cc2)c(-n2cccc2)c1C(=O)NCCCN1CCN(c2cccc(Cl)c2)CC1	110%
CCCc1nn2c(=O)cc(COC(=O)c3ccccc3NC(=O)c3ccc(OCC)cc3)nc2s1	22%
COC(=O)c1ccc(C2Nc3c(C)cccc3-c3cc(C)nn32)cc1 (configuration not stated)	-4% (active)
COc1ccc(N2CCN(c3ncnc4c3nnn4C)CC2)cc1	-2% (active)
COc1cccc(CC(=O)NCc2ccc3c(c2)CCN3C(C)=O)c1	71%
CC(=O)Nc1ccc(N2CCN(Cc3ccccc3)CC2)cc1	106%
COc1ccc(-n2ccnc(NCc3cccs3)c2=O)cc1OC	80%
COc1ccc(Nc2c(-c3ccco3)nc3cccc(C)n23)cc1	97%
COc1ccc(NS(=O)(=O)c2ccc3[nH]c4c(c3c2)CCCCC4)cc1	127%
Cc1ccc(CNC(=O)c2ccc3c(c2)CCN3S(=O)(=O)c2ccccc2)cc1	84%

SMILES	survival
Cc1cccc(-c2nnc(SCC(=O)OC(C)C)n2C)c1	106%
O=C(Cn1c(=O)n(-c2ccccc2)c(=O)c2sc3ccccc3c21)NC1CCCC1	138%
CCOc1ccc(-c2nonc2NC(=O)c2oc3c(C)c(C)ccc3c2C)cc1OCC	82%
CCn1c(=O)c2cc(C(=O)NCc3ccc(F)cc3Cl)sc2c2ccccc21	81%
COc1ccc(-c2nnn3c2nc(NCc2ccc(C)cc2)c2ccccc23)cc1	85%
O=C(NCC(c1ccco1)S(=O)(=O)c1ccc(Cl)cc1)c1ccc(C(F)(F)F)cc1 (configuration not stated)	-1% (active)
CCOc1ccc(NC(=O)c2oc3ccccc3c2NC(=O)C2CCCCC2)cc1	84%
O=c1c(NCc2cccs2)nccn1-c1ccccc1	74%
CCc1ccc(NC(=O)Cn2c(=O)n(CCC(=O)NCCc3ccc(OC)c(OC)c3)c(=O)c3ccccc32)cc1	102%
O=C(NCCCN1CCN(c2ccc(F)cc2)CC1)c1cc2c(s1)-c1ccccc1OC2	62%
COc1ccc(OC)c(NC(=O)CSc2ccnc(=O)[nH]2)c1	80%
Cc1ccccc1CN1CCCN(CC(=O)Nc2ccc3c(c2)OCCO3)S1(=O)=O	72%
CC(=O)N1CCc2c(sc(NC(=O)CSc3ccccc3)c2-c2nc3ccccc3s2)C1	120%
CCOC(=O)c1ccc(-n2c(C)nc3c(cnn3-c3ccc(Cl)cc3)c2=O)cc1	71%
Cc1ccc(NC(=O)c2c(NC(=O)C(F)(F)F)sc3c2CCCCC3)cc1	-3% (active)
CC(C)c1ccc(Cn2c(COc3ccccc3)nc3ccccc32)cc1	-1% (active)
Cc1ccc(C(=O)N2CCC(C)CC2)cc1NC(=O)c1nsc2ccccc12	80%
CN=C1SC(CC(=O)NC(N)=O)C(=O)N1C (configuration not stated)	92%
C=Cc1ccc(Cn2c(=O)cc(C)c3c(C)nn(C)c32)cc1	0% (active)
Cc1ccc(CNC(=O)c2ccc3c(c2)N(Cc2cccc(Cl)c2)C(=O)CS3)cc1	70%
O=C1C2=C(Nc3ccccc3SC2c2ccc(C(F)(F)F)cc2)c2ccccc21 (configuration not stated)	36%
Cc1cc(-c2ccc(S(=O)(=O)N3CCN(c4ccc(Cl)cc4)CC3)s2)on1	136%
CC(=O)c1ccc(N2CCN(c3ccc(NC(=O)c4ccc(F)cc4)cc3C(=O)O)CC2)cc1	14% (active)
